Results: the supplement of paper PMC10849652
Of roughly 7,900 targets only a part is listed; those with a hit were picked by preference. About 0.6% of all pairs of compound and target were hits. Unmarked numbers belong to inactive results.

Key:
Experiment in all cases: log2 fold change, soluble protein after heating vs DMSO (PISA); higher = thermal stabilisation; K562 cells, 10 uM, 30 min; active = over 0.2 and 3.5 SD of the protein, either way, in both replicates (recomputed)
erlotinib = compound: C#Cc1cccc(Nc2ncnc3cc(OCCOC)c(OCCOC)cc23)c1 [erlotinib]
Summary of the method: (§1)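 K562 cells at 2×10^6 cells/mL were treated with 10 μM compound for 30 min. Aliquots were heated for 3 min across 48°C-58°C, pooled, and extracted in PBS with 0.5% NP-40 at 4°C; soluble protein was the supernatant after 21,000xg for 90 min. Soluble protein was quantified by TMTpro 16plex LC-MS/MS with channel sums equalised, and reported as log2 fold change in thermal stability against DMSO controls, with values from duplicates.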

[1] = compound: C/C(=N\NC(=O)C1=CC(=CC=C1)S(=O)(=O)N2CCOCC2)/C3=C(C=CC(=C3)Cl)O
Summary of the method: as §1

[2] = compound: C1=CC(=C(C=C1Cl)C2=NC3=NC=CN=C3C(=N2)NC4=CC=NC=C4)F
Summary of the method: as §1

[3] = compound: C1=CC(=CC=C1C2=NC3=C(N2)C=C(C=C3)C(=O)N)OC4=CC=C(C=C4)Cl
Summary of the method: as §1

[4] = compound: C1=CC2=C(C=CC(=C2)/C=C\3/C(=O)NC(=NCC4=CC=CS4)S3)N=C1
Summary of the method: as §1

[5] = compound: C1=CC2=NC=CN=C2C=C1/C=C/3\C(=O)NC(=O)S3
Summary of the method: as §1

[6] = compound: C1=CC=C(C=C1)C2=NC(=C(N2)C3=CC=NC=C3)C4=CC(=C(C=C4)Cl)O
Summary of the method: as §1

[7] = compound: C1=CC=C2C(=C1)C3=NNC4=CC=CC(=C43)C2=O
Summary of the method: as §1

[8] = compound: C1CCN(C1)C(=O)NC2=CC=CC(=C2)NC3=NC=C(C(=N3)NCCC4=CN=CN4)Br
Summary of the method: as §1

[9] = compound: C1CN(CCC1(CC2=CC=C(C=C2)Cl)N)C3=NC=NC4=C3C=CN4
Summary of the method: as §1

IRAK-1-4 Inhibitor I = compound: C1COCCN1CCN2C3=CC=CC=C3N=C2NC(=O)C4=CC(=CC=C4)[N+](=O)[O-] [IRAK-1-4 Inhibitor I]
Summary of the method: as §1

ibrutinib = compound: C=CC(=O)N1CCC[C@@H](n2nc(-c3ccc(Oc4ccccc4)cc3)c3c(N)ncnc32)C1 [ibrutinib]
Summary of the method: as §1

[10] = compound: CC(=O)c1cnc2ccc(-c3cc(Cl)c(O)c(Cl)c3)nc2c1N[C@H]1CC[C@H](CN(C)C)CC1
Summary of the method: as §1

ralimetinib = compound: CC(C)(C)Cn1c(N)nc2ccc(-c3[nH]c(C(C)(C)C)nc3-c3ccc(F)cc3)nc21 [ralimetinib]
Summary of the method: as §1

[11] = compound: CC(C)(O)CC(=O)NCCn1ccc2ncnc(Nc3ccc(Oc4cccc(C(F)(F)F)c4)c(Cl)c3)c21
Summary of the method: as §1

[12] = compound: CC(C)C1=C2N=C(C=C(N2N=C1)NCC3=CC=CC=C3)NCCCCCCN
Summary of the method: as §1

[13] = compound: CC(C)C[C@@H](C=O)NC(=O)[C@H](CC(C)C)NC(=O)[C@H](CC(C)C)NC(=O)OCc1ccccc1
Summary of the method: as §1

pinometostat = compound: CC(C)N(C[C@H]1O[C@@H](n2cnc3c(N)ncnc32)[C@H](O)[C@@H]1O)[C@H]1C[C@@H](CCc2nc3cc(C(C)(C)C)ccc3[nH]2)C1 [pinometostat]
Summary of the method: as §1

[14] = compound: CC1=C(C(CC(=O)N1)C2=CC=C(C=C2)C(F)(F)F)C(=O)NC3=C(C=C4C(=C3)C=NN4)F
Summary of the method: as §1

[15] = compound: CC1=C(C2=C(C=C1)C(=O)C3=CC=CC=C3N2CCCN)C
Summary of the method: as §1

Chain of UniProt Q14681 (Q14681 whole entry, looked up): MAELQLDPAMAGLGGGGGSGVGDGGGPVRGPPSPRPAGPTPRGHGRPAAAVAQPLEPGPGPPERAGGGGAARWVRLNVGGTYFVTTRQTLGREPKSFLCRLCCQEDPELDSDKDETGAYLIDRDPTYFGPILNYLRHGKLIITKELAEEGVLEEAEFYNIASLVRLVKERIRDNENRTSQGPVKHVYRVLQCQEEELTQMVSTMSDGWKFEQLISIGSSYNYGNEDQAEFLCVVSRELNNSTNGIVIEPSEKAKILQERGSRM
Chain of UniProt Q5XKP0 (Q5XKP0 whole entry, looked up): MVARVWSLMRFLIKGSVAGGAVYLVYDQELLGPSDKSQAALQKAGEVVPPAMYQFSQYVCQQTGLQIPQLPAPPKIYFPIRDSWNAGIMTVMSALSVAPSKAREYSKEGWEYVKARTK
Chain of UniProt Q12905 (Q12905 whole entry, looked up): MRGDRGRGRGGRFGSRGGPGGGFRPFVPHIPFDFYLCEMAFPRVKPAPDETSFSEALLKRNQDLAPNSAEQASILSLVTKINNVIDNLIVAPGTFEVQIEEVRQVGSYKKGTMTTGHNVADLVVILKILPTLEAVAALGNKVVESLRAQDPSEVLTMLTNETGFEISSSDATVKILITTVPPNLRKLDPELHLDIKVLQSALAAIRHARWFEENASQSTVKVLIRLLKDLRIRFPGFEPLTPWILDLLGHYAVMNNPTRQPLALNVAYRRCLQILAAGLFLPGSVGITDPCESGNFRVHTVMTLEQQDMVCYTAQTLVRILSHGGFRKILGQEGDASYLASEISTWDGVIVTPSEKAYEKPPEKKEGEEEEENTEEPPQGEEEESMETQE
Chain of UniProt Q7LBC6 (Q7LBC6 whole entry, looked up): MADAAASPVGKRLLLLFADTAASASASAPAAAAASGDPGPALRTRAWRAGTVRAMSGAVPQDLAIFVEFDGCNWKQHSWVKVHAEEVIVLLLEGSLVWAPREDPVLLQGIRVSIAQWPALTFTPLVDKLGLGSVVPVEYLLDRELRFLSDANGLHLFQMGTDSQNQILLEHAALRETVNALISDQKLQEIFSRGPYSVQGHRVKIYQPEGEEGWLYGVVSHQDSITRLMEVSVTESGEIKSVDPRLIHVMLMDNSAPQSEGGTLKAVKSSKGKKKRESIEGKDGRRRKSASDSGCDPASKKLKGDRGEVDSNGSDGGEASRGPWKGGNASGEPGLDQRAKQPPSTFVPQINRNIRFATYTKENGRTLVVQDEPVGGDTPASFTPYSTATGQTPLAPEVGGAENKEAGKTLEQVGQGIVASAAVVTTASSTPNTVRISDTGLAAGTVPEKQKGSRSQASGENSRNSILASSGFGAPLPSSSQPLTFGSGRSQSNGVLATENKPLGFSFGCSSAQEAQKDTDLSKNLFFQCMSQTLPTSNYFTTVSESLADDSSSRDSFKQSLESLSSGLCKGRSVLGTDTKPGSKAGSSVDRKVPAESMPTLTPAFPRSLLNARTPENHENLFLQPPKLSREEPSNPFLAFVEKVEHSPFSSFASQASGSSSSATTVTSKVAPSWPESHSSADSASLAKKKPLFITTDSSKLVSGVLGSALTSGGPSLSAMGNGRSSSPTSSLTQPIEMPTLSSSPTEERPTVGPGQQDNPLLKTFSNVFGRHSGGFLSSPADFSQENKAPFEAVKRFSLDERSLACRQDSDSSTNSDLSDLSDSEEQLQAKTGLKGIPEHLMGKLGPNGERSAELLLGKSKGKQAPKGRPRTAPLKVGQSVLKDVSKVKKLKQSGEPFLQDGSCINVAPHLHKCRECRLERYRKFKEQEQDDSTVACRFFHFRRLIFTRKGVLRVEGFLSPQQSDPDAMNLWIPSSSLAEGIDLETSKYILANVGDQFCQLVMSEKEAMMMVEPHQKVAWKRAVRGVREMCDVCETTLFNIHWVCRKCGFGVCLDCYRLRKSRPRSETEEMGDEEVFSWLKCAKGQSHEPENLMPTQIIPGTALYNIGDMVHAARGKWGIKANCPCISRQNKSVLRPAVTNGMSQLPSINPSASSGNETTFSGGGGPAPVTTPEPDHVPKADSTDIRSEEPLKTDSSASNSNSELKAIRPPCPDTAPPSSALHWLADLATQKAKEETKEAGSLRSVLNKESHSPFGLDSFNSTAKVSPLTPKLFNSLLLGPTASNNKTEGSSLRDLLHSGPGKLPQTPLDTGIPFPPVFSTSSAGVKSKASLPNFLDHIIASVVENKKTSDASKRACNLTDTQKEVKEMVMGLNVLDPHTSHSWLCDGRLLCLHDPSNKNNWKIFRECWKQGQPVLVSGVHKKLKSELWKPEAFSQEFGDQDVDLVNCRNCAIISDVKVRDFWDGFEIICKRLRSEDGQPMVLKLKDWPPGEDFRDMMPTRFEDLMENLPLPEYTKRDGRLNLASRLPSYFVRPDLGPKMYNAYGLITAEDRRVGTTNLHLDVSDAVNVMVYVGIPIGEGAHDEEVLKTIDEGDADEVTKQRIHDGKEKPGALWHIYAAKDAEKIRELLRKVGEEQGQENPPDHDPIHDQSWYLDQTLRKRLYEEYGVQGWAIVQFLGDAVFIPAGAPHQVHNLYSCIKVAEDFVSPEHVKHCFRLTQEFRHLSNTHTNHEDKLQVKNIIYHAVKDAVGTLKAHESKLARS
Chain of UniProt P29966 (P29966 whole entry, looked up): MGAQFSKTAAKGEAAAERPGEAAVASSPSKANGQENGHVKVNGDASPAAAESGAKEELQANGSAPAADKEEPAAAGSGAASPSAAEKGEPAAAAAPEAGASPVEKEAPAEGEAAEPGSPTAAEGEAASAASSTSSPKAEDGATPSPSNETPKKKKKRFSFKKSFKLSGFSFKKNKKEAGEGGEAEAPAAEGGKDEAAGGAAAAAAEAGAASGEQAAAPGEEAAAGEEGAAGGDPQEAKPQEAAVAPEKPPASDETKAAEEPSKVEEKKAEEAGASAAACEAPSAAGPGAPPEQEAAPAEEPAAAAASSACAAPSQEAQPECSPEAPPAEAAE
Chain of UniProt Q92604 (Q92604 whole entry, looked up): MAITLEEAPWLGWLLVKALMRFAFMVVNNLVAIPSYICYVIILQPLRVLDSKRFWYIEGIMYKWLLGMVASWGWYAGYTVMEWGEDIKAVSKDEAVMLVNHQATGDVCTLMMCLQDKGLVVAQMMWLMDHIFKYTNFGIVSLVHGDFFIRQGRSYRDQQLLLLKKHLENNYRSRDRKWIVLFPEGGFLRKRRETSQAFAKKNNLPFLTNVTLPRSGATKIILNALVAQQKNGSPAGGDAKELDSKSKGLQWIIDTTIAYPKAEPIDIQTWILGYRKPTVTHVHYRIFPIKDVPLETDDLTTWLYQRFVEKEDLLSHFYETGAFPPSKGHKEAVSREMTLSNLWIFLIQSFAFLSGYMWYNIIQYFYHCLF
Chain of UniProt Q9H9P8 (Q9H9P8 whole entry, looked up): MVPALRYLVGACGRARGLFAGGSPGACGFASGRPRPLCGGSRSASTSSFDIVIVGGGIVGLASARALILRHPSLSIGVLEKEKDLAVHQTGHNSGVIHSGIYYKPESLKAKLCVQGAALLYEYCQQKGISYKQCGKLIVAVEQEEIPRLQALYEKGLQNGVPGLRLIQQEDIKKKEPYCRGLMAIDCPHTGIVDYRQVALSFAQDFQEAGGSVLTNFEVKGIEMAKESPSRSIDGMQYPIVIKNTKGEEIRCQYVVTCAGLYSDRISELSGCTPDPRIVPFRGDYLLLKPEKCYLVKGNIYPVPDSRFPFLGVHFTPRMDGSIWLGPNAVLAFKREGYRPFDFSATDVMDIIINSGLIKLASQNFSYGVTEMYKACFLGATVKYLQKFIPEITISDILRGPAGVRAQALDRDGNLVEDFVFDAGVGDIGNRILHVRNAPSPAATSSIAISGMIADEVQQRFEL
Chain of UniProt Q9H0B6 (Q9H0B6 whole entry, looked up): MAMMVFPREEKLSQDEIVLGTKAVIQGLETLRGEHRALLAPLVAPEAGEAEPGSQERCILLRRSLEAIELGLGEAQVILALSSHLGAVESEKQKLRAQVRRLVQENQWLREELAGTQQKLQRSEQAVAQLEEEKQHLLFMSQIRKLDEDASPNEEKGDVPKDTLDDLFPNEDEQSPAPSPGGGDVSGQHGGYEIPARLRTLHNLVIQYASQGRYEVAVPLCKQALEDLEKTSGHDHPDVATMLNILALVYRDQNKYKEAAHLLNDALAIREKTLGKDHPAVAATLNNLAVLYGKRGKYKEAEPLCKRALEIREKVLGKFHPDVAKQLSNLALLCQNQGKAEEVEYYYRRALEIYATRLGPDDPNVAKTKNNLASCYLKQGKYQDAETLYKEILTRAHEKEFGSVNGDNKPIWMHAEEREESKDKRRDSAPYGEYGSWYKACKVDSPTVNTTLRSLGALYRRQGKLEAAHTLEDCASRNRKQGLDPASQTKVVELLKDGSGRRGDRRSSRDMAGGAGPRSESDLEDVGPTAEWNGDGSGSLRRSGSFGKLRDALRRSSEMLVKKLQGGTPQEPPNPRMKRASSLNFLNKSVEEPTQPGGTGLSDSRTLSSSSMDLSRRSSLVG
Chain of UniProt Q86X29 (Q86X29 whole entry, looked up): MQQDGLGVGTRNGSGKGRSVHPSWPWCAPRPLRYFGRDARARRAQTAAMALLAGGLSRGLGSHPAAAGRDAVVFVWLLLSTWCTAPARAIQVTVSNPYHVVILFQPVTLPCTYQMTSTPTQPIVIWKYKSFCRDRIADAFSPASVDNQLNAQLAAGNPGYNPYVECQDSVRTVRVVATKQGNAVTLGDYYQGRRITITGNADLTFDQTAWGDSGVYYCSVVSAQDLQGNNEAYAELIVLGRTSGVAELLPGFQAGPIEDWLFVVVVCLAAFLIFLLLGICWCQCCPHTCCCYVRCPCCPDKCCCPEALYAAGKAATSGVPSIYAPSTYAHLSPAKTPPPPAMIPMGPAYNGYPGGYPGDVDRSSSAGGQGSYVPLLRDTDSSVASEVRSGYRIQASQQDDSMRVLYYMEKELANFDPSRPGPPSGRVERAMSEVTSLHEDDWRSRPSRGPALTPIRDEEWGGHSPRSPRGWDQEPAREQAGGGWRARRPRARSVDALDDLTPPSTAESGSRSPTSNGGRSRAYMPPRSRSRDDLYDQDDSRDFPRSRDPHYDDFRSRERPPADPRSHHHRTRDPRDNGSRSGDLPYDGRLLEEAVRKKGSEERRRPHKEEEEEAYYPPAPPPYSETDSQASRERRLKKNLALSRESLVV

| Target | log2 fold change (erlotinib) | log2 fold change [1] | log2 fold change [2] | log2 fold change [3] | log2 fold change [4] | log2 fold change [5] | log2 fold change [6] | log2 fold change [7] | log2 fold change [8] | log2 fold change [9] | log2 fold change (IRAK-1-4 Inhibitor I) | log2 fold change (ibrutinib) | log2 fold change [10] | log2 fold change (ralimetinib) | log2 fold change [11] | log2 fold change [12] | log2 fold change [13] | log2 fold change (pinometostat) | log2 fold change [14] | log2 fold change [15] |
| --- | --- | --- | --- | --- | --- | --- | --- | --- | --- | --- | --- | --- | --- | --- | --- | --- | --- | --- | --- | --- |
| MAP1LC3B2 (UniProt A6NCE7) | 0.009 | 0.093 | 0.038 | 0 | -0.031 | 0.052 | 0.016 | 0.083 | -0.002 | 0.036 | -0.002 | -0.053 | -0.059 | -0.026 | 0.008 | -0.087 | 0.009 | -0.008 | -0.041 | -0.01 |
| LSR (UniProt Q86X29) | 0.022 | 0.022 | -0.08 | 0.002 | -0.019 | 0.019 | -0.105 | -0.114 | -0.038 | 0.073 | 0.053 | 0.006 | -0.139 | -0.009 | 0.058 | 0.093 | 0.086 | -0.046 | -0.035 | -0.008 |
| L2HGDH (UniProt Q9H9P8) | 0.027 | 0.169 | 0.009 | 0.043 | 0.07 | 0.01 | 0.05 | 0.093 | -0.005 | -0.007 | 0.095 | 0.028 | -0.065 | 0.003 | -0.092 | -0.069 | -0.026 | 0 | -0.018 | 0.029 |
| MICOS13 (UniProt Q5XKP0) | 0.008 | 0.018 | 0.053 | -0.007 | 0.001 | 0.039 | 0.051 | 0.052 | 0.007 | 0.023 | 0.087 | -0.012 | -0.022 | -0.077 | -0.193 | -0.146 | 0.006 | -0.023 | -0.009 | -0.008 |
| KCTD2 (UniProt Q14681) | 0.177 | -0.154 | -0.125 | -0.126 | 0.158 | -0.062 | 0.055 | -0.106 | 0.26 | -0.005 | -0.03 | 0.058 | -0.054 | 0 | -0.015 | 0.016 | 0.171 | 0.052 | -0.049 | -0.028 |
| KDM3B (UniProt Q7LBC6) | 0.029 | 0.051 | 0.083 | -0.019 | 0 | 0.043 | 0.029 | -0.015 | -0.03 | 0.008 | -0.01 | -0.04 | -0.023 | -0.018 | -0.089 | -0.047 | 0.014 | -0.011 | -0.018 | -0.007 |
| MGST1 (UniProt P10620) | -0.032 | -0.037 | 0.063 | 0.021 | 0.02 | 0.038 | 0.024 | -0.057 | -0.004 | -0.049 | 0.002 | 0.033 | 0.064 | -0.01 | -0.001 | -0.004 | 0.011 | -0.074 | 0.032 | 0.054 |
| LIMD1 (UniProt Q9UGP4) | 0.017 | 0.058 | 0.062 | -0.019 | -0.01 | 0.077 | 0.013 | 0.006 | -0.045 | 0.042 | 0.03 | 0.033 | -0.008 | 0.035 | -0.035 | 0.044 | -0.072 | 0.016 | 0.003 | -0.032 |
| ILF2 (UniProt Q12905) | -0.098 | -0.087 | -0.214 | 0.009 | -0.088 | 0.066 | -0.035 | -0.011 | -0.005 | -0.175 | -0.095 | 0.027 | 0.155 | 0.131 | 0.082 | 0.318 | -0.024 | 0.064 | -0.014 | 0.204 |
| KLC2 (UniProt Q9H0B6) | 0.036 | 0.063 | 0.008 | -0.044 | 0.078 | 0.025 | -0.039 | 0.006 | -0.063 | -0.007 | -0.035 | -0.024 | -0.309 (active) | 0.041 | -0.02 | -0.107 | 0.083 | 0.023 | -0.03 | 0.133 |
| LPGAT1 (UniProt Q92604) | -0.005 | 0.022 | 0.201 | -0.274 | 0.183 | 0.098 | -0.043 | -0.025 | 0.017 | 0.115 | -0.115 | -0.05 | 0.064 | 0.041 | -0.066 | -0.277 | -0.057 | 0.013 | 0.037 | 0.069 |
| IMMT isoform 2 (UniProt Q16891) | -0.057 | 0.043 | 0.051 | -0.022 | -0.07 | -0.021 | -0.026 | 0.021 | 0.007 | 0.047 | 0.053 | -0.011 | 0.022 | 0.054 | 0.051 | 0.015 | -0.028 | 0.058 | 0.035 | -0.106 |
| MAN2B2 (UniProt Q9Y2E5) | -0.035 | 0.005 | -0.008 | -0.003 | 0.076 | 0.025 | -0.07 | 0.063 | -0.02 | -0.186 | 0.086 | -0.079 | -0.171 | 0.029 | -0.033 | -0.078 | 0.043 | 0.089 | 0.064 | -0.048 |
| MARCKS (UniProt P29966) | -0.033 | -0.032 | 0.061 | 0.045 | -0.026 | 0.048 | 0.119 | 0.025 | 0.01 | 0.118 | -0.077 | 0.071 | 0.014 | 0.025 | -0.099 | 0.039 | 0.134 | -0.109 | 0.031 | 0.002 |
| ITM2B (UniProt Q9Y287) | 0.099 | -0.012 | -0.122 | 0.041 | 0 | 0.042 | 0.068 | -0.12 | -0.066 | 0.027 | -0.008 | 0.071 | -0.043 | -0.005 | -0.042 | -0.119 | 0.197 | 0.03 | 0.117 | -0.198 |
| KHDC4 (UniProt Q7Z7F0) | -0.005 | 0.14 | 0.009 | -0.058 | 0.089 | 0.084 | 0.074 | -0.041 | -0.042 | 0.025 | 0.034 | 0.025 | 0.003 | 0.012 | -0.201 | -0.009 | 0.015 | -0.001 | 0.008 | 0.021 |
